Test results from PubChem BioAssay (NCATS).
“And” between values parts separate entries of the source, which are not always exact repeats. Equal values may be shown once. Records with an inconclusive call do not appear. The source made the active and inactive calls. Calls come from the whole dose curve; as a rule, active = well fitted inhibition curve with a large enough effect; inconclusive = small, poorly fitted or top-dose-only effect; inactive = flat fitted curve, though single readings scatter.

Columns and labels:
[1] = test system: CRL-7250; test: Cytotoxic Profiling of Annotated Libraries Using Quantitative High-Throughput Screening (AID 1296008); conditions: Five cell lines viability, CellTiter-Glo ATP luminescence, 48-72 h; max response: stronger effect = lower value
In short: (§1)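 Cytotoxicity was measured as CellTiter-Glo ATP luminescence, read after 10 min at room temperature. Compound treatment of the cells lasted 48 or 72 hr at 37 degrees Celsius in a qHTS format.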

[2] = test system: HEK293; test: as above; conditions: Five cell lines viability, CellTiter-Glo ATP luminescence, 48-72 h; max response: stronger effect = lower value
In short: as §1

[3] = test system: HaCat; test: as above; conditions: Five cell lines viability, CellTiter-Glo ATP luminescence, 48-72 h; max response: stronger effect = lower value
In short: as §1

[4] = test system: KB-3-1; test: as above; conditions: Five cell lines viability, CellTiter-Glo ATP luminescence, 48-72 h; max response: stronger effect = lower value
In short: as §1

[5] = test system: NIH3T3; test: as above; conditions: Five cell lines viability, CellTiter-Glo ATP luminescence, 48-72 h; max response: stronger effect = lower value
In short: as §1

[6] = test system: MCC-13; test: qHTS assay to identify novel small-molecules to repurpose for Merkel cell carcinoma treatment (AID 1296009); conditions: MCC and control cell lines, CellTiter-Glo viability, 72 h; series mostly up to 46 µM
In short: (§2)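 After compound transfer in DMSO, plates were kept 72 hr at 37 degree celsius. Luminescent ATP signal from CellTiter-Glo served as viability measure, normalized against DMSO and no-cell controls.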

[7] = test system: UISO; test: as above; conditions: MCC and control cell lines, CellTiter-Glo viability, 72 h; series mostly up to 46 µM
In short: as §2

[8] = test system: MCC-26; test: as above; conditions: MCC and control cell lines, CellTiter-Glo viability, 72 h; series mostly up to 46 µM
In short: as §2

[9] = test system: MKL-1; test: as above; conditions: MCC and control cell lines, CellTiter-Glo viability, 72 h; series mostly up to 46 µM
In short: as §2

[10] = test system: MKL-2; test: as above; conditions: MCC and control cell lines, CellTiter-Glo viability, 72 h; series mostly up to 46 µM
In short: as §2

[11] = test system: CRL-7250; test: as above; conditions: MCC and control cell lines, CellTiter-Glo viability, 72 h; at 44.8 µM (top of the series) unless noted
In short: as §2

[12] = test system: HACAT; test: as above; conditions: MCC and control cell lines, CellTiter-Glo viability, 72 h; at 44.8 µM (top of the series) unless noted
In short: as §2

[13] = test system: NIH3T3; test: as above; conditions: MCC and control cell lines, CellTiter-Glo viability, 72 h; at 44.8 µM (top of the series) unless noted
In short: as §2
% is set by controls: 0 for no effect and ±100 for the full control effect; potency is the fitted concentration of half-maximal effect.
Note: nearly all actives have a fitted effect of over 60% in size.

Oc1ccc2c3c1O[C@H]1[C@@H](O)C=C[C@H]4[C@@H](C2)NCC[C@@]341
inactive: max response [1] -20.7% | max response [2] -17.4% | max response [3] -5.53% | max response [4] -5.17% | max response [5] -2.9% | Potency [6] | Potency [7]

C=CCON=C(C[C@H]1O[C@@H]2O[C@]3(C)CC[C@@H]4[C@H](C)CC[C@@H]([C@H]1C)[C@@]24OO3)[C@H]1O[C@@H]2O[C@]3(C)CC[C@H]4[C@H](C)CC[C@@H]([C@@H]1C)[C@@]24OO3
inactive: Potency [8]
active: Potency [1] 0.935 µM | Potency [2] 0.235 µM | Potency [3] 2.96 µM | Potency [4] 1.32 µM | Potency [9] 1.18 µM

Nc1ccc(Cl)cc1
inactive: max response [1] -5.83% | max response [2] 4.83% | max response [3] -11.6% | max response [4] -17.1% | max response [5] 2.51% | Potency [6] | Potency [8] | Potency [9] | Potency [10] | Potency [7]

COC(=O)c1cncn1C(C)c1ccccc1 (stereo unspecified)
inactive: max response [1] -11.1% | max response [2] -16.1% | max response [3] -2.03% | max response [4] -9.65% | max response [5] 3.22% | Potency [6] | Potency [8] | Potency [9] | Potency [10] | Potency [7]

CCN1C[C@]2(OC(=O)c3ccccc3NC(C)=O)CC[C@H](OC)[C@@]34[C@H]5CC6[C@@H](OC)C[C@](O)(C(C[C@@H]23)[C@@H]14)[C@@]5(O)[C@@H]6OC
inactive: outcome [1] | outcome [3] | outcome [4] | outcome [5] | outcome [11] | outcome [12] | Potency [6] | Potency [8] | Potency [9] | Potency [10] | outcome [13] | Potency [7]

O=S(=O)(CC1CS1)c1ccc(Oc2ccccc2)cc1 (stereo unspecified)
active: Potency [9] 23.5 µM | Potency [10] 16.6 µM
inactive: max response [1] -6.75% | max response [3] 3.29% | max response [4] 0.22% | max response [5] -6.16% | Potency [6] | Potency [8]

CS(=O)(=O)c1ccc(C(=O)C2C(=O)CCCC2=O)c([N+](=O)[O-])c1
inactive: max response [1] -5.31% | max response [2] -9.25% | max response [4] -20.3% | max response [5] 4.33% | Potency [6] | Potency [9] | Potency [10] | Potency [7]

Cc1c(C(=O)c2cccc3ccccc23)c2cccc3c2n1[C@H](CN1CCOCC1)CO3
active: Potency [1] 20.9 µM | Potency [2] 18.7 µM | Potency [4] 13.2 µM | Potency [9] 23.5 µM | Potency [10] 23.5 µM

C=C1C[C@H]2[C@H]3CCC(=O)[C@@]3(C)CC[C@@H]2[C@@]2(C)C=CC(=O)C=C12
inactive: max response [1] -22.6% | outcome [3] | max response [4] 8.58% | max response [5] -14.2% | outcome [12] | Potency [6] | Potency [9] | Potency [7]

COc1ccc2c(c1)CN(C)CC2c1ccc(Cl)c(Cl)c1 (stereo unspecified)
inactive: outcome [1] | outcome [3] | outcome [4] | max response [5] -1.98% | outcome [11] | outcome [12] | Potency [6] | Potency [9] | Potency [7]

COC1=C[C@@H]2[C@@H]3Cc4ccc(OC)c(O)c4[C@]2(CCN3C)CC1=O
inactive: outcome [1] | max response [3] -2.22% | outcome [3] | max response [4] 1.47% | outcome [4] | outcome [5] | outcome [11] | outcome [12] | Potency [6] | Potency [8] | Potency [9] | Potency [10] | outcome [13] | Potency [7]

O=[N+]([O-])c1c(Cl)c(Cl)cc(Cl)c1Cl
inactive: max response [1] -4.27% | outcome [3] | max response [4] -18.1% | outcome [5] | outcome [12] inactive [at 92 µM] | Potency [6] | Potency [9] | Potency [10] | outcome [13] inactive [at 92 µM] | Potency [7]

CN[C@@H]1Cc2cccc3[nH]c(=O)n(c23)C1
inactive: max response [1] -16.3% | max response [2] -16.4% | max response [4] 9.87% | max response [5] 3.1% | Potency [6] | Potency [8] | Potency [9] | Potency [10] | Potency [7]

CN1CCN(c2ccc([N+](=O)[O-])c3no[n+]([O-])c23)CC1
inactive: max response [1] 3.76% and -14.8% | max response [3] 4.94% and 1.91% | outcome [4] | max response [5] 0.637% | outcome [5] | Potency [6] | Potency [8] | Potency [9] | outcome [13] | Potency [7]

C1=C2CCCN[C@H]2[C@@H]2C[C@H]1[C@@H]1CCCCN1C2
inactive: max response [1] -2.39% | outcome [3] | max response [4] 9.36% | outcome [5] | outcome [12] | Potency [6] | Potency [9] | Potency [10] | outcome [13] | Potency [7]

CCOP(=O)(NC(C)C)Oc1ccc(SC)c(C)c1 (stereo unspecified)
inactive: max response [1] -0.0778% | outcome [3] | max response [4] -7.33% | max response [5] -4.93% | outcome [12] inactive [at 92 µM] | Potency [6] | Potency [8] | Potency [9] | Potency [10] | Potency [7]
